697 NFkB inh: inhibitors of PMA/ionomycin-induced NF-kB reporter, 697 cells, primary screen, B-cell NF-kB inhibitor project, cell-based, luminescence, uHTS; 697 B-cell NF-kB luciferase reporter, 16 h; inhibition, % at 4 µM; 330,000 tested, 0.33% active; in the data active = inhibition above about 35%
Beta apoptosis: inhibitors of cytokine-induced beta cell apoptosis, primary screen, luminescence | INS-1E cytokine-induced death, ATP luminescence, 48 h; percent of positive-control rescue, neutral wells zero | 300,000 tested, 0.8% active | protection from apoptosis, % (concentration not given with the values);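 active = Every replicate reaches about 75%, or at least half do and their mean reaches it too, limit read from the data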;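 also: 0% = cytokine-treated negative control wells and 100% = positive control rescue; higher means more ATP so stronger rescue from cytokine killing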
NTR1 ag: agonists of human NTR1, primary screen, imaging, U2OS cells, beta-arrestin-GFP, high content; 330,000 tested, 0.17% active; Neurotensin receptor type 1 (Homo sapiens), P30989; NTR1-U2OS beta-arrestin-GFP spot imaging, agonist mode; activation, % at 20 µM; AID 493036, 2011;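 active = activation at or above 40% of the spot to cytoplasm intensity ratio, with at least 20 cells analyzed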;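 also: 0% = DMSO without peptide and 100% = 100 nM NTR1 peptide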
Target sequence (P30989 whole entry, looked up): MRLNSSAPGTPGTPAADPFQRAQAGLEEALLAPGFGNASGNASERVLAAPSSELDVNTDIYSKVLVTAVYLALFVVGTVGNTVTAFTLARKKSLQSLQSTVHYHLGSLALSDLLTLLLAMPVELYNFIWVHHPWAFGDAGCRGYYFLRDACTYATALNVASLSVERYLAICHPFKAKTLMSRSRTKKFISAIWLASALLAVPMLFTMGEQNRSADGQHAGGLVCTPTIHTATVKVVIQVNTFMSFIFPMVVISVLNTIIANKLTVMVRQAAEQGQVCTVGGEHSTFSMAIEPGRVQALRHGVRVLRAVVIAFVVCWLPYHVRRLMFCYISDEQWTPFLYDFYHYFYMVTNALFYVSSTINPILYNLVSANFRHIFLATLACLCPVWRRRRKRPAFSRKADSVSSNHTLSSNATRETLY
Mdm2-MdmX inh: inhibitors of human Mdm2-MdmX association, primary screen, cell-based, luminescence, split luciferase, SaOS-2, uHTS; Protein Mdm4 (Homo sapiens) + E3 ubiquitin-protein ligase Mdm2 (Homo sapiens), …; SaOS-2 split-luciferase Mdm2/MdmX complementation; inhibition, % at 8 µM; 330,000 tested, 3% active;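 active = inhibition of at least 50% at 8 µM in the primary screen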
Jurkat NFkB inh: inhibitors of induced NF-kB luciferase reporter, primary screen, TCR NF-kB activation inhibitor project, cell-based, luminescence, uHTS; Jurkat, PMA/ionomycin-induced NF-kB luciferase reporter; AID 435003, 2010; 330,000 tested, 0.53% active; inhibition, % at 4 µM; in the data active = inhibition above about 50%
Bfl-1 A1 inh: caspase 3/7 activation in MEF A1-2A-BIM cells, primary screen, A1 inhibitor project, cell-based, luminescence, HTS; caspase activation, % (test concentration not listed); 330,000 tested, 0.066% active; Caspase-Glo 3/7 luminescence, 3 h; percent of clofoctol response, vehicle zero;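 active = over half of replicate activation scores above 10%, or exactly half above 10 with the replicate mean above 10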
Mdm2 MdmX conf: Mdm2-MdmX complex disruptors, retested hits, confirmation, luminescence, single concentration; 10,000 tested, 55% active; shares compounds with Mdm2-MdmX inh; inhibition, % at 8 µM; AID 489028, 2010; Mdm2-MdmX binding, luminescent assay; in the data active = inhibition above about 40%
FLuc counter: full-length luciferase signal inhibition, confirmation, counter-screen for Mdm2/MdmX interaction inhibitor project, cell-based, single concentration, SaOS-2; shares compounds with Mdm2-MdmX inh; SaOS-2 full-length luciferase counterscreen, luminescence; inhibition, % at 8 µM; 6,200 tested, 77% active;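 active = mean inhibition at 8 µM reaching about 37%, which flags the compound as non-specific, limit read from the data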;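 also: p53-null SaOS-2 cells with luciferase driven by a doxycycline-inducible promoter; compound on cells about two nights before reading with doxycycline added after day one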
* hit, by the source's call; x = no result shown. Most compounds without a hit are left out; they make up all but 3.8% or so of the library.

SMILES | 697 NFkB inh | Beta apoptosis | NTR1 ag | Mdm2-MdmX inh | Jurkat NFkB inh | Bfl-1 A1 inh | Mdm2 MdmX conf | others
CCCCC1CCC(C(=O)OC(C)C(=O)Nc2ccc(NC(C)=O)cc2)CC1 (centres undefined) | -7 | 2 | 0 | 0 | 0 | -1 | x
CC(=O)Nc1ccc(NC(=O)c2ccc(CN3CCc4ccccc4C3)cc2)cc1 | 2 | -2 | -1 | 13 | -12 | 2 | x
O=c1c2ccccc2[nH]c(=S)n1CCCN1CCN(c2ccccc2)CC1 | -182 | 0 | 10 | 80* | -19 | 0 | 43* | FLuc counter=63*
O=C1/C(=C/C=C/c2ccccc2)Oc2c1ccc(O)c2CN1CCN(CCO)CC1 | 11 | -10 | -1 | 37 | 7 | 1 | x
O=C([O-])c1ccccc1-[n+]1c(-c2ccccc2)cc(-c2ccccc2)cc1-c1ccccc1 | -25 | 0 | 1 | 19 | -3 | 1 | x
CC(C)(C)OC(=O)NCc1ccc(NC(=O)c2nc[nH]c2C(=O)NCCCCNC(=O)c2[nH]cnc2C(=O)Nc2ccc(CNC(=O)OC(C)(C)C)cc2)cc1 | 0 | 71 | 1 | 96* | 11 | 1 | 7
COc1cccc(CCN2CCC(CNS(=O)(=O)c3cc(-c4cc(C)no4)ccc3OC)CC2)c1 | -24 | -3 | 2 | 50* | 44 | 0 | 50* | FLuc counter=72*
Cc1cc(C)c(-c2csc(NC(=O)/C=C/c3cccs3)n2)c(C)c1 | 1 | 8 | 6 | 70* | 22 | 0 | 61* | FLuc counter=72*
CN(C(=O)c1ccc(Cl)c([N+](=O)[O-])c1)C1(C)CCS(=O)(=O)C1 (centres undefined) | 14 | -5 | -1 | -33 | -1 | 0 | x
C[C@H]1[C@H](C)CC[C@]2(C)CC[C@]3(C)C(=CC[C@@H]4[C@@]5(C)CC[C@@H](O)[C@](C)(C(=O)O)[C@@H]5CC[C@]43C)[C@H]12 | x | -4 | x | x | x | 0 | x
Fc1ccc(CNC(=S)Nc2cccc(C(F)(F)F)c2)cc1 | -4 | 3 | 4 | 12 | 8 | 0 | x
C=C1[C@@H](O)[C@@H]2O[C@]3(CC[C@H](/C=C/[C@@H](C)[C@@H]4CC(C)=CC5(O[C@H](C[C@@](C)(O)C(=O)OC)CC[C@H]5O)O4)O3)CC[C@H]2O[C@@H]1[C@@H](O)C[C@H](C)[C@H]1OC2(CCCCO2)CC[C@H]1C (some centres undefined) | -13 | 108* | -2 | 100* | -5 | -2 | 100* | FLuc counter=1
O=C(Nc1cccnc1)C12CC3CC(CC(C3)C1)C2 | 3 | -3 | -2 | 1 | -8 | -1 | x
Cc1nc2c(-c3ccc(Cl)cc3)c(C)[nH]n2c(=O)c1Cc1ccccc1 | 16 | 98* | 2 | 53* | 4 | 1 | 61* | FLuc counter=55*
CCc1ncc(CN2CCC(C(=O)Nc3cccc(-c4cscn4)c3)CC2)cn1 | -15 | -6 | 2 | 7 | -18 | 0 | x
CCn1c(=O)n(CC)c2cc(N3CCCC3)c(NC(=O)c3cc(Cl)ccc3OC)cc21 | -14 | 6 | 19 | 64* | -22 | 0 | 21
Cn1cccc1C(=O)Nc1nc(-c2ccccn2)cs1 | -161 | 52 | 0 | 24 | -83 | -8 | x
CC1(C)Cc2c(sc3ncnc(NNC(=S)NCc4ccccc4)c23)CO1 | 27 | -4 | 3 | 54* | 45 | 1 | 63* | FLuc counter=84*
CC(=O)Nc1c2c3c(cccc3n(C)c1=O)C(=O)c1ccccc1-2 | 13 | -11 | -2 | 16 | 6 | 2 | x
CCN(CC)S(=O)(=O)c1ccc(N2CCN(C)CC2)c(NC(=O)COc2ccc(F)cc2Cl)c1 | 1 | x | 0 | 8 | -27 | 0 | x
Cc1ccn2c(Nc3ccccc3C)c(-c3ccccn3)nc2c1 | 4 | 94* | 4 | 85* | 3 | 1 | 52* | FLuc counter=32
COc1ccc(OCc2ccc(/C=N\NC(=O)c3sccc3C)o2)cc1 | -35 | 7 | 0 | 21 | -3 | 1 | x

Source: PubChem BioAssay (several laboratories)
